In PMC5540273 (PLoS ONE, 2017):

Experiments:
Details in all cases: concentration: 1 μM, replicates: in singlicate; n = 1
MYLK4 = tested on: MYLK4
MYLK = tested on: MYLK
MYO3A = tested on: MYO3A
MYO3B = tested on: MYO3B
NDR1 = tested on: T1, NDR1
T1 construct: gene STK38

NDR2 = tested on: NDR2
NEK10 = tested on: NEK10
NEK11 = tested on: NEK11
NEK1 = tested on: NEK1
NEK2 = tested on: NEK2
NEK3 = tested on: NEK3
NEK4 = tested on: NEK4
NEK5 = tested on: NEK5
NEK6 = tested on: NEK6
NEK7 = tested on: NEK7
NEK9 = tested on: NEK9
NIK = tested on: T2, NIK
T2 construct: gene MAP3K14

NIM1 = tested on: T3, NIM1
T3 construct: gene MGC42105

NLK = tested on: NLK
OSR1 = tested on: T4, OSR1
T4 construct: gene OXSR1
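Also: KINOMEscan kinase panel screen.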

| SMILES | %Inh (MYLK4) | %Inh (MYLK) | %Inh (MYO3A) | %Inh (MYO3B) | %Inh (NDR1) | %Inh (NDR2) | %Inh (NEK10) | %Inh (NEK11) | %Inh (NEK1) | %Inh (NEK2) | %Inh (NEK3) | %Inh (NEK4) | %Inh (NEK5) | %Inh (NEK6) | %Inh (NEK7) | %Inh (NEK9) | %Inh (NIK) | %Inh (NIM1) | %Inh (NLK) | %Inh (OSR1) |
| --- | --- | --- | --- | --- | --- | --- | --- | --- | --- | --- | --- | --- | --- | --- | --- | --- | --- | --- | --- | --- |
| Fc1ccc(-c2ncn(CCCNCc3ccccc3)c2-c2ccncc2)cc1 | 0% | 13% | 7% | 22% | 0% | 19% | 34% | 19% | 0% | 0% | 31% | 7% | 6% | 12% | 0% | 0% | 12% | 15% | 13% | 19% |
| CN1CCC(n2cnc(-c3ccc(F)cc3)c2-c2ccnc(NC3CCNCC3)n2)CC1 [SB-229482] | 11% | 5% | 14% | 0% | 0% | 0% | 13% | 0% | 0% | 0% | 9% | 0% | 0% | 12% | 1% | 21% | 0% | 54% | 52% | 0% |
| Cn1ccc2ncnc(Nc3ccc(Oc4cccc(Cl)c4)c(Cl)c3)c21 | 3% | 0% | 0% | 3% | 22% | 11% | 2% | 0% | 0% | 0% | 26% | 11% | 0% | 25% | 4% | 17% | 0% | 0% | 0% | 15% |
| C[C@@H]1CCN(C(=O)CO)C[C@@H]1N(C)c1ncnc2[nH]ccc12 | 0% | 3% | 0% | 0% | 6% | 14% | 48% | 0% | 0% | 0% | 38% | 0% | 1% | 0% | 0% | 0% | 0% | 0% | 100% | 0% |
| NC(=O)c1sc(-n2cnc3ccccc32)cc1OCc1ccccc1F [GSK1024306] | 6% | 2% | 3% | 0% | 0% | 11% | 22% | 32% | 0% | 0% | 0% | 0% | 0% | 0% | 0% | 0% | 0% | 20% | 1% | 1% |
| CS(=O)(=O)CCNCc1ccc(-c2ccc3ncnc(Nc4ccc(OCc5ccccc5)c(Cl)c4)c3c2)o1.Cl [GW574783] | 2% | 7% | 0% | 0% | 0% | 0% | 23% | 26% | 0% | 0% | 0% | 5% | 0% | 0% | 0% | 0% | 100% | 0% | 12% | 0% |
| Nc1n[nH]c2nnc(-c3ccccc3)cc12 [SB-517389] | 24% | 19% | 0% | 0% | 14% | 0% | 17% | 0% | 0% | 5% | 29% | 21% | 27% | 0% | 0% | 7% | 0% | 15% | 36% | 0% |
| Nc1nc(-c2ccccn2)c(-c2ccnc3ccccc23)s1 [GW548057] | 16% | 10% | 51% | 0% | 31% | 52% | 11% | 36% | 2% | 0% | 8% | 0% | 20% | 0% | 0% | 0% | 22% | 38% | 30% | 8% |
| Cc1ccc(C)c(NC(=O)NCCNc2ccnc(Nc3ccc(F)cc3)n2)c1 [GSK1379878] | 0% | 8% | 0% | 0% | 0% | 16% | 11% | 17% | 0% | 0% | 0% | 0% | 3% | 0% | 0% | 9% | 10% | 0% | 0% | 0% |
| N#Cc1ccc(Oc2ccc(Nc3ncnc4cc[nH]c34)cc2Cl)cc1 | 13% | 30% | 18% | 38% | 33% | 0% | 3% | 0% | 0% | 10% | 26% | 0% | 0% | 0% | 13% | 2% | 0% | 30% | 17% | 4% |
| Fc1ccc(Nc2nccc(-c3c(-c4ccc(Cl)cc4)nn4ncccc34)n2)cc1F [GW829058] | 0% | 38% | 15% | 21% | 24% | 28% | 19% | 25% | 17% | 16% | 11% | 8% | 13% | 21% | 0% | 5% | 43% | 34% | 70% | 28% |
| CC(C)N1CCC(n2cnc(-c3ccc(F)cc3)c2-c2ccnc(N)n2)CC1 [SB-223132] | 9% | 19% | 0% | 0% | 7% | 0% | 9% | 0% | 11% | 0% | 33% | 0% | 3% | 8% | 0% | 0% | 0% | 0% | 49% | 0% |
| O=C(Nc1ccccc1)Nc1ccc(Oc2ccc3nccn3n2)cc1 | 0% | 11% | 0% | 0% | 16% | 0% | 0% | 0% | 0% | 0% | 8% | 0% | 20% | 0% | 0% | 0% | 0% | 0% | 2% | 0% |
| CCCc1ccc(S(=O)(=O)NC2CCN(c3ccnc(Nc4ccc(OC)cc4)n3)C2)cc1 (stereo not drawn) [GSK1379737] | 0% | 30% | 15% | 0% | 0% | 0% | 21% | 27% | 0% | 0% | 1% | 10% | 15% | 39% | 0% | 0% | 43% | 30% | 0% | 100% |
| FC(F)(F)c1cc(Nc2nccc(-c3c(-c4ccc(Cl)cc4)nn4ncccc34)n2)ccc1Cl [GW829351] | 1% | 0% | 0% | 0% | 16% | 0% | 0% | 0% | 0% | 0% | 2% | 0% | 0% | 0% | 0% | 0% | 4% | 0% | 29% | 0% |
| COC(=O)c1cccc(NC(=O)NCCNc2ccnc(Nc3ccc(F)cc3)n2)c1 [GSK1379883] | 6% | 11% | 31% | 0% | 0% | 27% | 8% | 10% | 0% | 0% | 0% | 0% | 17% | 0% | 0% | 11% | 9% | 0% | 0% | 4% |
| CSc1nn2c(=O)cc(N3CCOCC3)nc2n1Cc1cccc(Cl)c1Cl [GSK2347225] | 4% | 12% | 0% | 0% | 23% | 0% | 29% | 0% | 0% | 0% | 1% | 0% | 18% | 17% | 37% | 47% | 0% | 21% | 21% | 6% |
| COc1ccc(NC(=O)Nc2ccc(C)c(-c3ccc(C(=O)Nc4ccncc4)cc3)c2)cc1 [GSK1398475] | 0% | 0% | 1% | 0% | 17% | 0% | 0% | 0% | 0% | 0% | 10% | 0% | 8% | 0% | 0% | 0% | 0% | 0% | 43% | 0% |
| c1ccc(-c2ccc3c(-c4ccnc(Nc5ccc6c(c5)OCCO6)n4)cnn3n2)cc1 [GW818941] | 0% | 11% | 15% | 0% | 11% | 0% | 19% | 0% | 0% | 0% | 0% | 4% | 14% | 15% | 43% | 27% | 10% | 7% | 17% | 0% |
| COc1ccc(Nc2nccc(N3CCC(NC(=O)Nc4ccc5c(c4)OCO5)C3)n2)cc1 (stereo not drawn) [GSK1379745] | 0% | 25% | 0% | 3% | 0% | 0% | 0% | 0% | 0% | 0% | 0% | 3% | 25% | 7% | 3% | 0% | 1% | 22% | 0% | 12% |
| CN1c2ccc(-c3ccc(C(=O)NCCO)cc3)cc2-c2[nH]ncc2S1(=O)=O | 0% | 87% | 6% | 0% | 26% | 0% | 0% | 0% | 8% | 6% | 45% | 0% | 0% | 0% | 0% | 8% | 37% | 0% | 0% | 0% |
